# Measurements as given in article PMC5540273 (PLoS ONE, 2017).
# Where two headings read alike, the source gives them in different places.
# Tests used:
# Conditions in all cases: n = 1
# TTK = tested on: TTK
# TXK = tested on: TXK
# [1] = tested on: TYK2(JH1domain-catalytic)
# [2] = tested on: TYK2(JH2domain-pseudokinase)
# TYRO3 = tested on: TYRO3
# ULK1 = tested on: ULK1
# ULK2 = tested on: ULK2
# ULK3 = tested on: ULK3
# VEGFR2 = tested on: T1, VEGFR2
# T1 construct: gene KDR
# VPS34 = tested on: T2, VPS34
# T2 construct: gene PIK3C3
# VRK2 = tested on: VRK2
# WEE1 = tested on: WEE1
# WEE2 = tested on: WEE2
# WNK1 = tested on: WNK1
# WNK2 = tested on: WNK2
# WNK3 = tested on: WNK3
# WNK4 = tested on: WNK4
# YANK1 = tested on: T3, YANK1
# T3 construct: gene STK32A
# YANK2 = tested on: T4, YANK2
# T4 construct: gene STK32B
# YANK3 = tested on: T5, YANK3
# T5 construct: gene STK32C
# [3] = concentration: 1 μM, replicates: in singlicate
# 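Also: KINOMEscan kinase panel screen.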
smiles,measurement,setting,value
COC(=O)c1c(-c2ccccc2)c2cc(OC)ccc2c(=O)n1Cc1ccccc1,%Inh,TTK; [3],14%
same,%Inh,TXK; [3],12%
same,%Inh,[1]; [3],7%
same,%Inh,[2]; [3],0%
same,%Inh,TYRO3; [3],0%
same,%Inh,ULK1; [3],1%
same,%Inh,ULK2; [3],0%
same,%Inh,ULK3; [3],0%
same,%Inh,VEGFR2; [3],7%
same,%Inh,VPS34; [3],0%
same,%Inh,VRK2; [3],0%
same,%Inh,WEE1; [3],0%
same,%Inh,WEE2; [3],9%
same,%Inh,WNK1; [3],0%
same,%Inh,WNK2; [3],0%
same,%Inh,WNK3; [3],0%
same,%Inh,WNK4; [3],0%
same,%Inh,YANK1; [3],0%
same,%Inh,YANK2; [3],4%
same,%Inh,YANK3; [3],0%
Fc1cc(Cl)ccc1Nc1ccnc2cc(-c3ccc(CN4CCCCC4)o3)ccc12 [GW560116],%Inh,TTK; [3],0%
same,%Inh,TXK; [3],23%
same,%Inh,[1]; [3],27%
same,%Inh,[2]; [3],18%
same,%Inh,TYRO3; [3],0%
same,%Inh,ULK1; [3],0%
same,%Inh,ULK2; [3],0%
same,%Inh,ULK3; [3],0%
same,%Inh,VEGFR2; [3],6%
same,%Inh,VPS34; [3],22%
same,%Inh,VRK2; [3],38%
same,%Inh,WEE1; [3],0%
same,%Inh,WEE2; [3],4%
same,%Inh,WNK1; [3],0%
same,%Inh,WNK2; [3],0%
same,%Inh,WNK3; [3],34%
same,%Inh,WNK4; [3],49%
same,%Inh,YANK1; [3],0%
same,%Inh,YANK2; [3],0%
same,%Inh,YANK3; [3],0%
Cc1cccc(-c2nc(-c3ccc(S(C)(=O)=O)cc3)sc2-c2ccnc(NCCc3ccccc3)c2)c1,%Inh,TTK; [3],10%
same,%Inh,TXK; [3],6%
same,%Inh,[1]; [3],0%
same,%Inh,[2]; [3],18%
same,%Inh,TYRO3; [3],0%
same,%Inh,ULK1; [3],0%
same,%Inh,ULK2; [3],8%
same,%Inh,ULK3; [3],0%
same,%Inh,VEGFR2; [3],0%
same,%Inh,VPS34; [3],82%
same,%Inh,VRK2; [3],0%
same,%Inh,WEE1; [3],0%
same,%Inh,WEE2; [3],9%
same,%Inh,WNK1; [3],0%
same,%Inh,WNK2; [3],0%
same,%Inh,WNK3; [3],0%
same,%Inh,WNK4; [3],0%
same,%Inh,YANK1; [3],0%
same,%Inh,YANK2; [3],13%
same,%Inh,YANK3; [3],14%
CN(C)CCN(C)C(=O)c1cc(-c2ccncc2)c(-c2ccc(Cl)c(O)c2)o1.Cl.Cl [SB-710397],%Inh,TTK; [3],0%
same,%Inh,TXK; [3],4%
same,%Inh,[1]; [3],43%
same,%Inh,[2]; [3],45%
same,%Inh,TYRO3; [3],0%
same,%Inh,ULK1; [3],13%
same,%Inh,ULK2; [3],0%
same,%Inh,ULK3; [3],9%
same,%Inh,VEGFR2; [3],0%
same,%Inh,VPS34; [3],0%
same,%Inh,VRK2; [3],24%
same,%Inh,WEE1; [3],0%
same,%Inh,WEE2; [3],5%
same,%Inh,WNK1; [3],15%
same,%Inh,WNK2; [3],0%
same,%Inh,WNK3; [3],38%
same,%Inh,WNK4; [3],47%
same,%Inh,YANK1; [3],49%
same,%Inh,YANK2; [3],71%
same,%Inh,YANK3; [3],35%
Cc1csc(-c2nc(Nc3ccncc3)c3ccccc3n2)n1 [GW869640],%Inh,TTK; [3],35%
same,%Inh,TXK; [3],0%
same,%Inh,[1]; [3],100%
same,%Inh,[2]; [3],83%
same,%Inh,TYRO3; [3],0%
same,%Inh,ULK1; [3],33%
same,%Inh,ULK2; [3],23%
same,%Inh,ULK3; [3],50%
same,%Inh,VEGFR2; [3],36%
same,%Inh,VPS34; [3],33%
same,%Inh,VRK2; [3],20%
same,%Inh,WEE1; [3],1%
same,%Inh,WEE2; [3],12%
same,%Inh,WNK1; [3],37%
same,%Inh,WNK2; [3],0%
same,%Inh,WNK3; [3],33%
same,%Inh,WNK4; [3],13%
same,%Inh,YANK1; [3],2%
same,%Inh,YANK2; [3],3%
same,%Inh,YANK3; [3],43%
COc1ccccc1-c1ccc2c(NC(=O)C3CC3)n[nH]c2n1 [SB-711239],%Inh,TTK; [3],21%
same,%Inh,TXK; [3],0%
same,%Inh,[1]; [3],0%
same,%Inh,[2]; [3],18%
same,%Inh,TYRO3; [3],0%
same,%Inh,ULK1; [3],63%
same,%Inh,ULK2; [3],0%
same,%Inh,ULK3; [3],100%
same,%Inh,VEGFR2; [3],0%
same,%Inh,VPS34; [3],15%
same,%Inh,VRK2; [3],21%
same,%Inh,WEE1; [3],8%
same,%Inh,WEE2; [3],5%
same,%Inh,WNK1; [3],7%
same,%Inh,WNK2; [3],0%
same,%Inh,WNK3; [3],37%
same,%Inh,WNK4; [3],0%
same,%Inh,YANK1; [3],15%
same,%Inh,YANK2; [3],0%
same,%Inh,YANK3; [3],20%
CS(=O)(=O)c1ccc(-c2nc3n(c2-c2ccncc2)CCC3)cc1 [SKF-105942],%Inh,TTK; [3],0%
same,%Inh,TXK; [3],0%
same,%Inh,[1]; [3],0%
same,%Inh,[2]; [3],0%
same,%Inh,TYRO3; [3],0%
same,%Inh,ULK1; [3],19%
same,%Inh,ULK2; [3],0%
same,%Inh,ULK3; [3],11%
same,%Inh,VEGFR2; [3],0%
same,%Inh,VPS34; [3],0%
same,%Inh,VRK2; [3],12%
same,%Inh,WEE1; [3],0%
same,%Inh,WEE2; [3],10%
same,%Inh,WNK1; [3],0%
same,%Inh,WNK2; [3],0%
same,%Inh,WNK3; [3],0%
same,%Inh,WNK4; [3],29%
same,%Inh,YANK1; [3],0%
same,%Inh,YANK2; [3],0%
same,%Inh,YANK3; [3],100%
CN1C(=O)C(Nc2ccc(Cl)c(C(=O)O)c2)=C(c2ccc(Cl)cc2)C1=O [SB-404290],%Inh,TTK; [3],22%
same,%Inh,TXK; [3],0%
same,%Inh,[1]; [3],0%
same,%Inh,[2]; [3],0%
same,%Inh,TYRO3; [3],0%
same,%Inh,ULK1; [3],2%
same,%Inh,ULK2; [3],2%
same,%Inh,ULK3; [3],24%
same,%Inh,VEGFR2; [3],6%
same,%Inh,VPS34; [3],28%
same,%Inh,VRK2; [3],0%
same,%Inh,WEE1; [3],0%
same,%Inh,WEE2; [3],21%
same,%Inh,WNK1; [3],0%
same,%Inh,WNK2; [3],0%
same,%Inh,WNK3; [3],5%
same,%Inh,WNK4; [3],16%
same,%Inh,YANK1; [3],0%
same,%Inh,YANK2; [3],0%
same,%Inh,YANK3; [3],0%
Cc1ccc(NC(=O)Nc2cccc(C(F)(F)F)c2)cc1 [GSK955403],%Inh,TTK; 1 µM,19%
same,%Inh,TXK; 1 µM,38%
same,%Inh,[1]; 1 µM,24%
same,%Inh,[2]; 1 µM,0%
same,%Inh,TYRO3; 1 µM,16%
same,%Inh,ULK1; 1 µM,0%
same,%Inh,ULK2; 1 µM,6%
same,%Inh,ULK3; 1 µM,0%
same,%Inh,VEGFR2; 1 µM,0%
same,%Inh,VPS34; 1 µM,0%
same,%Inh,VRK2; 1 µM,0%
same,%Inh,WEE1; 1 µM,3%
same,%Inh,WEE2; 1 µM,0%
same,%Inh,WNK1; 1 µM,0%
same,%Inh,WNK2; 1 µM,0%
same,%Inh,WNK3; 1 µM,0%
same,%Inh,WNK4; 1 µM,0%
same,%Inh,YANK1; 1 µM,0%
same,%Inh,YANK2; 1 µM,0%
same,%Inh,YANK3; 1 µM,0%
O=C1NC(=O)C(N2CCc3ccccc32)=C1c1ccccc1Cl [SB-373598],%Inh,TTK; [3],65%
same,%Inh,TXK; [3],28%
same,%Inh,[1]; [3],0%
same,%Inh,[2]; [3],0%
same,%Inh,TYRO3; [3],0%
same,%Inh,ULK1; [3],61%
same,%Inh,ULK2; [3],6%
same,%Inh,ULK3; [3],39%
same,%Inh,VEGFR2; [3],2%
same,%Inh,VPS34; [3],16%
same,%Inh,VRK2; [3],0%
same,%Inh,WEE1; [3],6%
same,%Inh,WEE2; [3],9%
same,%Inh,WNK1; [3],0%
same,%Inh,WNK2; [3],2%
same,%Inh,WNK3; [3],22%
same,%Inh,WNK4; [3],75%
same,%Inh,YANK1; [3],13%
same,%Inh,YANK2; [3],16%
same,%Inh,YANK3; [3],20%
